Screens: PubChem, National Center for Advancing Translational Sciences (NCATS)
IDH1 R132H inh = human IDH1 R132H inhibition; O75874; IDH1-R132H enzyme, NADPH consumption, diaphorase/resazurin fluorescence; Potency, µM (top dose mostly 76.6 µM), for the others: top-dose activity change, negative = inhibition, most hits filed as inhibitors; actives 0.093% (n = 390,000); AID 602179; also: potency is read from the fitted curve at half-maximal effect; % is scaled to controls: 0 for no effect and ±100 for the full control effect; nearly all actives have a fitted effect of over 65% in size
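IDH1-R132H (0.5 ug/mL) preincubated 30 min with compound, then NADPH (0.016 mM) and alpha-KG (2 mM) added; 80 min at RT, pH 7.5. Remaining NADPH coupled via diaphorase/resazurin to fluorescence (540/590 nm); concentration-response curves normalized to no-enzyme control.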
IL2 activator = IL-2 activation | IL-2 activation reporter assay, cell-based qHTS; stimulated with anti-CD3/CD4/CD28 beads; in transgenic mouse T cells | activation, % (series mostly up to about 46 µM) | actives 0.065% (n = 360,000) | AID 652025; in the data active = activation above about 50%; inconclusive = mostly about 30% to 49%; also: 0% is about no effect
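Unstimulated transgenic mouse T cells, 750 per well, received compound and, after 60 minutes, anti-CD3/anti-CD4 bead plus anti-CD28 stimulation. EGFP and DsRed were quantified after 18 hours.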
TrxR1 inh = blocks rat thioredoxin reductase 1 | Potency, µM (doses to about 114 µM), inactives show at the highest dose activity change, negative = inhibition, hits mostly inhibitors | O89049 | actives 1% (n = 390,000) | recombinant rTrxR1, NADPH fluorescence consumption, selenite substrate; also: potency is read from the fitted curve at half-maximal effect; % is scaled to controls: 0 for no effect and ±100 for the full control effect; nearly all actives have a fitted effect of over 65% in size
Target sequence (O89049 whole entry, looked up): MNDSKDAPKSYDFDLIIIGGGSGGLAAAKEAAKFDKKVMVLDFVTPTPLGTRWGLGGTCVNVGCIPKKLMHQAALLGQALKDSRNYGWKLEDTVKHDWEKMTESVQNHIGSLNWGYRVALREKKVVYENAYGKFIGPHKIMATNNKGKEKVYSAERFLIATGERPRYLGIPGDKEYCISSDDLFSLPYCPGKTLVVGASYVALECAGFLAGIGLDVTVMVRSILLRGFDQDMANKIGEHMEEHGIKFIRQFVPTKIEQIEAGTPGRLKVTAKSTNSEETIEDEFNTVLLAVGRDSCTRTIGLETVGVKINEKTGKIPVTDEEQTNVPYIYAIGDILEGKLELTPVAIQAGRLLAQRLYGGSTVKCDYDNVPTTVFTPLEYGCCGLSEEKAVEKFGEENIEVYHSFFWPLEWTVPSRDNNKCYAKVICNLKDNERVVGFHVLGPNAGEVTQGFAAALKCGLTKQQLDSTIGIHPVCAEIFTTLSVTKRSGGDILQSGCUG
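Rat TrxR1 (90 nM in the dispensed reagent) was pre-reduced with 400 uM NADPH for 5 min at room temperature, then incubated with compound for 15 min. After 400 uM selenite was added, NADPH fluorescence (Ex 340/Em 450 nm) was followed for 8 min.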
TrxR1 substrate = substrates of rat thioredoxin reductase 1; actives 0.01% (n = 390,000); purified TrxR1 substrate turnover, NADPH consumption readout; O89049; Potency, µM (doses to about 114 µM), for inactives: at the highest dose activity change, negative = substrate turnover; also: potency is read from the fitted curve at half-maximal effect; % is scaled to controls: 0 for no effect and ±100 for the full control effect; nearly all actives have a fitted effect of over 50% in size
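Rat TrxR1, dispensed at 90 nM, was prereduced with 400 uM NADPH (final) for 5 min at ~22 deg C, then incubated with compound 15 min before 400 uM selenite. A first-read NADPH fluorescence drop versus no-compound background flagged substrates.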
Giardia kill = Giardia lamblia killing. AID 540267. activity change, % at 7.66 µM, hits read low. actives 0.15% (n = 340,000). Giardia lamblia trophozoite viability; in the data active = activity change below about -80%; inconclusive = between about -30% and that limit;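 also: parasites exposed to compound for two days anaerobically before the ATP read; % is scaled to controls: 0 for no effect and ±100 for the full control effect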
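Trophozoites 100 cells/well + cpd; 48 hrs, 37 deg C, anaerobic. ATPLite 1-Step added, 15-30 min RT, luminescence read (ATP-based viability).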
BRCA1 expr act = BRCA1 expression activation; Potency, µM (titrated, usually from 46.1 µM), without a hit: at the highest dose activation, usual class: activators; actives 1.1% (n = 380,000); MCF7-BRCA1-FFLuc reporter, luminescence, 48 h; response scale: scaled: vehicle 0%, 10 µM genistein 100%; also: potency is read from the fitted curve at half-maximal effect; nearly all actives have a fitted effect of over 80% in size
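Quantitative HTS in MCF7 cells stably reporting BRCA1 expression via firefly luciferase. Compound treatment lasts 48 h at 37 °C in phenol-red free MEM. Activation is expressed relative to genistein at 10 microM and DMSO.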
The depositor's hits bear a star; ? = inconclusive; . = not tested or not shown; ! = not active in a repeat; [ ] = dose if it differs, or a comment. The list is not random: actives were taken first. Their share in the collection is about 2.2%. Unless noted, calls follow the shape of the dose curve; as a rule, active = well fitted curve in the direction sought with a large enough effect; inconclusive = small, poorly fitted or top-dose-only effect, or another doubt; inactive = no such curve, though single readings can be large; an effect the other way counts as inactive or inconclusive.

SMILES	IDH1 R132H inh	IL2 activator	TrxR1 inh	TrxR1 substrate	Giardia kill	BRCA1 expr act
O=C(CSc1nnc(-c2cccc(Br)c2)o1)N1CCNC1=O	-0.4%	-0.7	27.6%	1.1%	23.3	10µM*
CCc1ccccc1NC(=O)c1c(NC(=O)c2ccccc2)sc2c1CCCC2	-17.9%	.	89.1µM*	81.4%	.	.
CCN1CCN(c2ncc3c(n2)CCN(CC(C)C)C3)CC1	25.0%	.	6.9%[57.1 µM]	1.8%[57.1 µM]	.	.
Cc1cc(-c2ccccc2)n(-c2ccccc2)n1	0.5%	-1.5	18.8%	-0.9%	1.0	8.91µM*
O=C(O)Cc1c[nH]c2ccc(O)cc12	8.7%	0.2	10.6µM*!	22.6%[57.1 µM]	3.6	0.0%
O=C(CCCc1ccccc1)NCCC1=CCCCC1	1.9%	0.3	19.8%[57.1 µM]	5.4%	19.1	3.16µM*
CCC(C)(C)C(=O)Nc1nnc(CCc2ccccc2)s1	9.0%	-3.3	19.1%	-4.4%	?	8.91µM*
CCOC(=O)CNC(=O)C1CCCCC1	.	.	10.2%	0.3%	9.3	9.4%
CCSc1ncc(Cl)c(C(=O)N2CCN(c3ccccc3OC)CC2)n1	54.5%	.	17.4%	2.3%	.	.
COc1ccc(-c2ccc(-c3nnn(CC(=O)N4CCOCC4)n3)cc2)cc1	0.1%	0.2	33.7%	43.5%	-18.8	1.41µM*
O=C(CCc1ccccc1)NCCC1=CCCCC1	4.7%	2.3	-11.5%	-5.0%	12.0	11.2µM*
Nc1n[nH]c(N)c1N=Nc1ccc(Cl)cc1	0.3%	0.1	-7.0%	-8.2%	7.1	43.2%
Cc1cccc(-n2nnc(C(=O)Nc3ccc(F)cc3)c2N)c1	-4.6%	0.9	-0.1%[57.1 µM]	7.3%[57.1 µM]	5.2	4.47µM*
O=C(N/N=C\c1ccc([N+](=O)[O-])o1)C1COc2ccccc2O1 (stereo not given)	2.3%	0.1	?	1.6%[57.1 µM]	-82.4*	-90.4%
O=[N+]([O-])c1cc([N+](=O)[O-])c2cc3ccccc3nc2c1	5.8%	-3.5	44.7µM*	4.1%	-21.0	-39.6%
Cc1cc(C(=O)N/N=C/c2ccc([N+](=O)[O-])s2)n[nH]1	6.4%	-4.8	?	-15.1%	-89.7*	-81.9%
C/C=C1\COC(C(=O)NC)(C(F)(F)F)C=C1C=C1CCCCC1 (stereo not given)	.	.	1.41µM*	0.5%	5.7	.
CCN(CC)C(=O)OCCc1cc2ccccc2c(=O)o1	12.9%	0.6	39.8µM*	9.0%	4.7	52.1%
CC(C)(C)n1ncc2c(=O)n(Cc3cc(F)c(F)cc3Cl)cnc21	.	.	8.9%[57.1 µM]	2.2%	.	.
CCCc1nc([N+](=O)[O-])c(S(=O)(=O)c2ccccc2)n1CC(C)C	2.1%	-3.9	2.82µM*	-3.0%	39.6	-71.7%
CCOC(=O)NCc1ccc2[nH]c(C)cc2c1	3.6%	-2.1	?	2.2%[57.1 µM]	6.3	12.8%
O=C(COC(=O)c1nc(Cl)c(Cl)c(Cl)c1Cl)NCc1ccccc1	11.4%	-0.2	44.7µM*	-7.5%	8.2	-74.2%
CC(=O)c1cccc(NC(=O)Nc2ccc3c(c2)CCC3)c1	3.5%	-3.7	29.6%	6.2%	-8.5	7.08µM*
Cc1ccc(CN2[C@H](C)[C@H](c3ccccc3)OCCS2(=O)=O)cc1	.	.	1.3%	-7.4%	.	.
Cc1ccc(C)c(CN2C(=O)c3ccccc3S(=O)c3ccc(C(=O)N4CCN(c5cccc(Cl)c5)CC4)cc32)c1 (stereo not given)	13.8%	.	40.2%	5.3%	.	-13.8%
COc1cccc(NC(=O)Nc2cccc(C)n2)c1	0.0%	-3.1	11.1%	-2.7%	-4.6	12.6µM*
CCCCOc1ccc(C(=O)Nc2ccc(SC(F)F)cc2)cc1OC	7.2%	-2.7	-1.7%	-4.4%	18.3	-11.4%
